Inconclusive results are not listed. Calls of active or inactive are those of the source. How the source made its calls, unless noted: active means hit-call score of the fitted dose curve at least 0.9, where 1 is the maximum; inactive means score below 0.9.
Assays:
[1] = ATG_PBREM_CIS: Attagene CIS-FACTORIAL HepG2 Assay for human Phenobarbital-responsive Enhancer Module (PBREM) (AID 2282955); settings: HepG2 PBREM cis-reporter, Attagene multiplexed transcription; actives raise or lower the signal
How it was run: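 Reporter mRNA read by RT-PCR, 6-FAM primer extension, HpaI digestion and capillary electrophoresis. Transfected HepG2 cells, 24 h compound exposure. Gain or loss of signal fitted bidirectionally relative to DMSO baseline.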

[2] = ATG_PXRE_CIS: Attagene CIS-FACTORIAL HepG2 Assay for human Pregnane X Receptor Element (PXRE) (AID 2282957); settings: HepG2 Attagene CIS-FACTORIAL PXRE reporter, mRNA; actives raise or lower the signal
How it was run: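 HepG2 cells transiently transfected with cis-element-driven multiplexed reporter units; after 24 h chemical exposure, reporter mRNA measured by RT-PCR, 6-FAM labelling, HpaI digestion and capillary electrophoresis. Bidirectional fitting relative to DMSO.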

[3] = ATG_PPRE_CIS: Attagene CIS-FACTORIAL HepG2 Assay for human Peroxisome Proliferator-activated Response Element (PPRE) (AID 2282958); settings: HepG2 PPRE cis-element reporter, Attagene transcription factor profiling; actives raise or lower the signal
How it was run: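 Read-out: fluorescent reporter mRNA fragments resolved by capillary electrophoresis after RT-PCR. HepG2 cells carried transiently transfected PPRE-driven cis reporter constructs and were dosed for 24 h; gain or loss of signal fitted relative to DMSO.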

[4] = ATG_RORE_CIS: Attagene CIS-FACTORIAL HepG2 Assay for human RAR-related Orphan Receptor Element (RORE) (AID 2282959); settings: HepG2 Attagene cis-factorial RORE reporter, mRNA; actives raise or lower the signal
How it was run: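 Readout: fluorescent reporter mRNA by RT-PCR plus capillary electrophoresis, 24 h after dosing transfected HepG2 cells. Endogenous transcription factor activity on a cis promoter element is measured. Gain or loss of signal fitted against DMSO.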

[5] = ATG_Sox_CIS: Attagene CIS-FACTORIAL HepG2 Assay for human SRY-box transcription factor (SOX) (AID 2282960); settings: HepG2 Attagene cis-factorial SOX reporter, mRNA; actives raise or lower the signal
How it was run: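 Read-out: fluorescent RT-PCR products of SOX1-linked reporter transcripts resolved by capillary electrophoresis, fitted bidirectionally against DMSO. Transiently transfected HepG2 cells, 24 h after chemical exposure, endogenous transcription factor activity.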

[6] = molecular target: Transcription factor Sp1 (Homo sapiens) (UniProt P08047); assay: ATG_Sp1_CIS: Attagene CIS-FACTORIAL HepG2 Assay for human Specificity Protein 1 (Sp1) (AID 2282961); settings: HepG2 Sp1 cis-reporter transcription, actives raise or lower the signal
How it was run: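 Read-out: fluorescence of 6-FAM-labeled, HpaI-digested RT-PCR products separated by capillary electrophoresis. HepG2 cells carried transfected cis-element reporter units and were exposed to chemicals for 24 h; gain or loss of signal fitted relative to DMSO.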

[7] = ATG_SREBP_CIS: Attagene CIS-FACTORIAL HepG2 Assay for human Sterol Regulatory Element Binding (SREBP) (AID 2282962); settings: HepG2 Attagene cis-factorial SREBP reporter, mRNA; actives raise or lower the signal
How it was run: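 HepG2 cells transiently transfected with multiplexed cis-promoter reporter units sensing endogenous transcription factors; reporter mRNA measured 24 h after dosing by RT-PCR, 6-FAM labeling, HpaI digestion and capillary electrophoresis. Bidirectional fit versus DMSO.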

[8] = ATG_TAL_CIS: Attagene CIS-FACTORIAL HepG2 Assay for human TAL Basal Promoter (AID 2282966); settings: HepG2 Attagene cis-factorial TAL promoter reporter; actives raise or lower the signal;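 further: background control endpoint measuring basal TAL promoter reporter mRNA not a specific factor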
How it was run: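 HepG2 cells transiently transfected with multiplexed cis-promoter reporter units, dosed 24 h. Reporter mRNA quantified by RT-PCR, 6-FAM labelling, HpaI digestion and capillary electrophoresis; TAL basal promoter serves as background control, fitted bidirectionally versus DMSO.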

[9] = ATG_TGFb_CIS: Attagene CIS-FACTORIAL HepG2 Assay for human Transforming Growth Factor (TGF) (AID 2282967); settings: HepG2 Attagene CIS TGFb reporter, mRNA transcription; actives raise or lower the signal
How it was run: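 Endogenous TGFB1-linked transcription factor activity read as reporter mRNA via RT-PCR and capillary electrophoresis, 24 h after dosing transiently transfected HepG2 cells. Gain or loss of signal fitted relative to DMSO.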

[10] = ATG_VDRE_CIS: Attagene CIS-FACTORIAL HepG2 Assay for human Vitamin D Receptor Element (VDRE) (AID 2282968); settings: HepG2 VDRE cis-reporter transcription, actives raise or lower the signal
How it was run: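 RT-PCR/CE readout of reporter mRNA; HepG2, transient transfection, 24 h dosing; DMSO baseline; bidirectional analysis.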

[11] = molecular target: Nuclear receptor subfamily 1 group I member 3 (Homo sapiens) (UniProt Q14994); assay: ATG_CAR_TRANS: Attagene TRANS-FACTORIAL HepG2 Assay for human Constitutive Androstane Receptor (CAR) (AID 2282969; active means hit-call score of the fitted dose curve at least 0.9, where 1 is the maximum;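 further: activators raise reporter mRNA above DMSO so AC50 marks induction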); settings: HepG2 Attagene TRANS-FACTORIAL CAR reporter
How it was run: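 HepG2 cells transiently transfected with multiplexed GAL4-UAS reporter units expressing chimeric NR-Gal4 proteins; compound exposure 24 h. Reporter mRNA measured by RT-PCR, 6-FAM labelling, HpaI digestion and capillary electrophoresis; gain-of-signal fitted against DMSO baseline.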

[12] = molecular target: Estrogen receptor (Homo sapiens) (UniProt P03372); assay: ATG_ERa_TRANS: Attagene TRANS-FACTORIAL HepG2 Assay for human Estrogen Receptor alpha (ERa) (AID 2282970; active means hit-call score of the fitted dose curve at least 0.9, where 1 is the maximum); settings: HepG2 Attagene TRANS ERa GAL4 reporter, mRNA
How it was run: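 HepG2 cells transiently transfected with multiplexed GAL4-UAS reporter units read out chimeric NR-Gal4 activity. After 24 h compound exposure, reporter mRNA was quantified by RT-PCR, 6-FAM labeling, HpaI digestion and capillary electrophoresis, relative to DMSO.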

[13] = molecular target: X-box-binding protein 1 (Homo sapiens) (UniProt P17861); assay: ATG_Xbp1_CIS: Attagene CIS-FACTORIAL HepG2 Assay for human X-box Binding Protein 1 (XBP1) (AID 2282972); settings: HepG2 XBP1 cis-element reporter, Attagene multiplex; actives raise or lower the signal
How it was run: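 HepG2 cells transiently transfected with multiple cis-element reporter units report endogenous TF activity; 24 h exposure, then reporter mRNA measured by RT-PCR, 6-FAM labelling, HpaI digestion and capillary electrophoresis. Bidirectional fitting versus DMSO.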

[14] = ATG_GAL4_TRANS: Attagene TRANS-FACTORIAL HepG2 Assay for GAL4 (Internal Marker) (AID 2282976; active means hit-call score of the fitted dose curve at least 0.9, where 1 is the maximum); settings: HepG2 Attagene TRANS GAL4 internal marker reporter
How it was run: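 Background-control readout: GAL4-UAS reporter transcript in transiently transfected HepG2 cells after 24 h compound exposure. Measured by RT-PCR, 6-FAM primer extension, HpaI digest and capillary electrophoresis; gain-of-signal fit versus DMSO.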

[15] = molecular target: Signal transducer and activator of transcription 3 (Homo sapiens) (UniProt P40763); assay: ATG_STAT3_CIS: Attagene CIS-FACTORIAL HepG2 Assay for human Signal Transducer and Activator of Transcription 3 (STAT3) (AID 2282963); settings: HepG2, Attagene cis-factorial STAT3 reporter transcription; actives raise or lower the signal
How it was run: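 Transcript-level reporter assay. HepG2 transient MRTU transfection, 24 h exposure, fluorescence detection after RT-PCR and CE; DMSO baseline.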

[16] = ATG_TA_CIS: Attagene CIS-FACTORIAL HepG2 Assay for human TA Basal Promoter (AID 2282964); settings: HepG2 Attagene CIS-factorial TA basal promoter reporter; actives raise or lower the signal
How it was run: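 Background-control readout: TA basal promoter reporter mRNA, fitted in both directions relative to DMSO. Measured by RT-PCR and capillary electrophoresis 24 hours after treating HepG2 human liver cells transiently carrying multiplexed cis-regulated reporter constructs.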

[17] = molecular target: Steroid hormone receptor ERR1 (Homo sapiens) (UniProt P11474); assay: ATG_ERRa_TRANS: Attagene TRANS-FACTORIAL HepG2 Assay for human Estrogen-Related Receptor alpha (ERRa) (AID 2282971; active means hit-call score of the fitted dose curve at least 0.9, where 1 is the maximum); settings: HepG2 Attagene TRANS reporter, ERRa transactivation
How it was run: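 HepG2 cells transiently transfected with GAL4-UAS reporter units and chimeric NR-Gal4 constructs; after 24 hour compound incubation, reporter mRNA quantified by RT-PCR, fluorescent labelling and capillary electrophoresis, gain of signal versus DMSO.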

[18] = molecular target: Paired box protein Pax-6 (Homo sapiens) (UniProt P26367); assay: ATG_Pax6_CIS: Attagene CIS-FACTORIAL HepG2 Assay for human Paired Box 6 (PAX6) (AID 2282956); settings: HepG2 CIS-FACTORIAL PAX6 reporter transcription, RNA readout; actives raise or lower the signal
How it was run: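 HepG2 cells transiently transfected with cis-promoter-driven multiplexed reporter units sensing endogenous transcription factor activity; 24 h chemical exposure. Reporter mRNA quantified by RT-PCR, 6-FAM labelling, HpaI digestion and capillary electrophoresis; bidirectional fit versus DMSO baseline.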

[19] = ATG_TCF_b_cat_CIS: Attagene CIS-FACTORIAL HepG2 Assay for human T-Cell-Factor with beta-catenin (TCF/b-cat) (AID 2282965); settings: HepG2 TCF/beta-catenin cis-reporter transcription, actives raise or lower the signal
How it was run: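 Using capillary electrophoresis as the read-out, labelled reporter cDNA fragments from transiently transfected HepG2 were sized and quantified. Exposure lasted 24 hours; activity in either direction was referenced to DMSO.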

[20] = ATG_M_19_TRANS: Attagene TRANS-FACTORIAL HepG2 Assay for M19 Transcription Factor (Internal Marker) (AID 2282974; active means hit-call score of the fitted dose curve at least 0.9, where 1 is the maximum); settings: HepG2 Attagene TRANS-FACTORIAL M19 internal marker reporter
How it was run: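 24 h chemical exposure of transiently transfected HepG2 (MRTU library). RNA → oligo(dT) RT → PCR → 6-FAM labelling → HpaI cut → CE fluorescence. Positive-direction fit vs DMSO baseline; background internal-marker readout.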

Measured: AC50

Sequence of Nuclear receptor subfamily 1 group I member 3 (Homo sapiens) (Q14994 whole entry, looked up, the tested form may be a part): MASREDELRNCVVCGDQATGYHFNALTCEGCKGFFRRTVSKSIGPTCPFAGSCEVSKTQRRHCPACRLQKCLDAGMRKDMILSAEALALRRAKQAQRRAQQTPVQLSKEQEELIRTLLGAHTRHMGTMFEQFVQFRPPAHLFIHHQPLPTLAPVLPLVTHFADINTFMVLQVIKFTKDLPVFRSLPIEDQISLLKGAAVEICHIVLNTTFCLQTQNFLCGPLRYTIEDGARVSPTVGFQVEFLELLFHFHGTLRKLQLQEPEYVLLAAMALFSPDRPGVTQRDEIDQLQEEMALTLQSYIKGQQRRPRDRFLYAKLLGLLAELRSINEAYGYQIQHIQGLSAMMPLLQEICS
Sequence of Transcription factor Sp1 (Homo sapiens) (P08047 whole entry, looked up): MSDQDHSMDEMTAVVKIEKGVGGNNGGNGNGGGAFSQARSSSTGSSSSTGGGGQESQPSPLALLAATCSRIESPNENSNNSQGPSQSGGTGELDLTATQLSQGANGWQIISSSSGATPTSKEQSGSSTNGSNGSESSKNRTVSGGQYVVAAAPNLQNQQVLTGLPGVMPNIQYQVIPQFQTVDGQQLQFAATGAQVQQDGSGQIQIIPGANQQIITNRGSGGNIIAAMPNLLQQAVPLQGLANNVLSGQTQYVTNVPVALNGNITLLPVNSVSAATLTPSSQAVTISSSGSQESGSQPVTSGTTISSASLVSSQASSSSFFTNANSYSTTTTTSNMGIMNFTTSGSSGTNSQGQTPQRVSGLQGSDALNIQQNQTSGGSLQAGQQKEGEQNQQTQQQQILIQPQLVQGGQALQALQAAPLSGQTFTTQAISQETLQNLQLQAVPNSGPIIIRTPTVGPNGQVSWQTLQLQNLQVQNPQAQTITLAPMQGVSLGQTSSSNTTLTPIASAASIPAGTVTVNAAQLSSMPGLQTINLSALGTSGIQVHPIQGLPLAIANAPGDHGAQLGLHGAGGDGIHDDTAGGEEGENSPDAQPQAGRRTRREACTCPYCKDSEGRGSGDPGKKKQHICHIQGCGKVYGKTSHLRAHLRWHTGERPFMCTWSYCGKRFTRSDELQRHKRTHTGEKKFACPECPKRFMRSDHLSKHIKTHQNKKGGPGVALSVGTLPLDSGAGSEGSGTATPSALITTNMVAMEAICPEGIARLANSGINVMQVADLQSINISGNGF
Sequence of Signal transducer and activator of transcription 3 (Homo sapiens) (P40763 whole entry, looked up): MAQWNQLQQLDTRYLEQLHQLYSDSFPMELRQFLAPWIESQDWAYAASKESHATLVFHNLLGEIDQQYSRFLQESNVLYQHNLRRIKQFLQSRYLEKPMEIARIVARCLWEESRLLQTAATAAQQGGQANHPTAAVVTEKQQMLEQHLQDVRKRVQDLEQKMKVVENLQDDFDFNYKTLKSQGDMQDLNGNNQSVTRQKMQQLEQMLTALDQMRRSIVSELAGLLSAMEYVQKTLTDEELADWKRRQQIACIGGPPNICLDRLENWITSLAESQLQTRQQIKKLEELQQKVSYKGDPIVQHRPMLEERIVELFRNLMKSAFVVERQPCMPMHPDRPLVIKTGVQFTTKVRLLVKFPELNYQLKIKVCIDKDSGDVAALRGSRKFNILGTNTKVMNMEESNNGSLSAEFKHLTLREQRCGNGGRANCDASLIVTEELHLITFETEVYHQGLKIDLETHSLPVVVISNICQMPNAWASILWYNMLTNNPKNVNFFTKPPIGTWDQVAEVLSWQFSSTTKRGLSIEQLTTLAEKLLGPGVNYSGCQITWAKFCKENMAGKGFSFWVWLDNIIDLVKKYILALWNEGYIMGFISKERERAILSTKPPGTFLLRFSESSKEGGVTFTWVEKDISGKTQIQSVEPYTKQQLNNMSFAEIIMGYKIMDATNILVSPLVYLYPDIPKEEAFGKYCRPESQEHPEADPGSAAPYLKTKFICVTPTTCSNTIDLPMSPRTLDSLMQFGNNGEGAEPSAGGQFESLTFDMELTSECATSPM
Sequence of Estrogen receptor (Homo sapiens) (P03372 whole entry, looked up, the tested form may be a part): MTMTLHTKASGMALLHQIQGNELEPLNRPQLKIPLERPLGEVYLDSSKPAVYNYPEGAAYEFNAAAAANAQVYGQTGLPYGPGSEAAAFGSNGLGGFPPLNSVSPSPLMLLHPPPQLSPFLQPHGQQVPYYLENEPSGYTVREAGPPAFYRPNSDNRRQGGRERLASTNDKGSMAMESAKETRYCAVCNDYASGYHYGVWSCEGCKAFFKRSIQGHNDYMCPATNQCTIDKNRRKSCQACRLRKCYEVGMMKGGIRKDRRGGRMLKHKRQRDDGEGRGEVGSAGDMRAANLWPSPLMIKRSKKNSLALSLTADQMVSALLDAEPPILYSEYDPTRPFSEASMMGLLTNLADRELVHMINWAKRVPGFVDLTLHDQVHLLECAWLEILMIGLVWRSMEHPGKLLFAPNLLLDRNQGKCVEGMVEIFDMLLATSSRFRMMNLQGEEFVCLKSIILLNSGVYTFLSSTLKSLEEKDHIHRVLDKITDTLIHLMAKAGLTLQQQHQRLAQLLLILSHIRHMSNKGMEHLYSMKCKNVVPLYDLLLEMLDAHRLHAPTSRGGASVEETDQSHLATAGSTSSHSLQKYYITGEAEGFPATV
Sequence of X-box-binding protein 1 (Homo sapiens) (P17861 whole entry, looked up): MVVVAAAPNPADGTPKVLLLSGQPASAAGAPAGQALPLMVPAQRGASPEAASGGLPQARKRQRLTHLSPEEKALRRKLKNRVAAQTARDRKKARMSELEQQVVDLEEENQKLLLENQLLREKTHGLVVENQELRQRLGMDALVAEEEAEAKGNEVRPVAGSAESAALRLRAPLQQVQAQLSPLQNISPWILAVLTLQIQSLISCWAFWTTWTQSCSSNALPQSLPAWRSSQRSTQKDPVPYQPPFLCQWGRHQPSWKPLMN
Sequence of Paired box protein Pax-6 (Homo sapiens) (P26367 whole entry, looked up): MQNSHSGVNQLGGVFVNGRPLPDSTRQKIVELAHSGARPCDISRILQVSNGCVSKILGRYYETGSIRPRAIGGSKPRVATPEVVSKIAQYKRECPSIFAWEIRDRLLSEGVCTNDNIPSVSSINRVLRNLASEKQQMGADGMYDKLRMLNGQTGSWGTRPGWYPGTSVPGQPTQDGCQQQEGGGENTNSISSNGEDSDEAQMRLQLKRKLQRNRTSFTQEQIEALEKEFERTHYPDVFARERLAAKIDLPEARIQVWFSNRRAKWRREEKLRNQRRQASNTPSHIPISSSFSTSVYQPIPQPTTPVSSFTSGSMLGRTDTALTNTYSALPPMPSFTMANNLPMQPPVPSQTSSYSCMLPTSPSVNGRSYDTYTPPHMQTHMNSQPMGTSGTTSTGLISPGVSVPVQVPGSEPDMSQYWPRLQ
Sequence of Steroid hormone receptor ERR1 (Homo sapiens) (P11474 whole entry, looked up, the tested form may be a part): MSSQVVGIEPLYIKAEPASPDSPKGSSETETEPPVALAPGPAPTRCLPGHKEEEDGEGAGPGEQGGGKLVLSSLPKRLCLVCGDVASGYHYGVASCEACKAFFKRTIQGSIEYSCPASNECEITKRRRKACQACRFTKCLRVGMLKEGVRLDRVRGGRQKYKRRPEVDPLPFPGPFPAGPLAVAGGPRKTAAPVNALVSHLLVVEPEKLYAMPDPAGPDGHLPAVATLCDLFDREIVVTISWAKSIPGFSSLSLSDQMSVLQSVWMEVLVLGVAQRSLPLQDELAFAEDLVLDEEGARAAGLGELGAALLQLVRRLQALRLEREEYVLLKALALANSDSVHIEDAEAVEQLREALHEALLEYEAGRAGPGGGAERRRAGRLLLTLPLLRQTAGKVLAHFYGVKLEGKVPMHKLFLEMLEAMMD

CCCSSCCC
inactive: [1] | [2] | [3] | [4] | [5] | [6] | [7] | [8] | [9] | [10] | [11] | [12] | [13] | [14]

COc1ccc(C(=O)/C(Br)=C\C(=O)O)cc1
active: [4] 32.5 µM | [6] 59 µM
inactive: [1] | [5] | [7] | [15] | [16] | [8] | [9] | [12] | [17] | [13]

COCC(=O)O
inactive: [18] | [2] | [3] | [4] | [5] | [6] | [7] | [15] | [16] | [19] | [8] | [9] | [10] | [12] | [13] | [20]

CCC1COC(=O)O1 (stereo not given)
active: [2] 16.6 µM
inactive: [18] | [3] | [4] | [5] | [6] | [7] | [15] | [16] | [19] | [8] | [9] | [10] | [12] | [13]

O=C(C=Cc1ccccc1)OCCc1ccccc1
inactive: [1] | [4] | [5] | [6] | [7] | [15] | [19] | [8] | [9] | [11] | [13] | [20] | [14]
active: [2] 12.8 µM | [16] 53.9 µM

O=C1c2ccccc2C(=O)c2cc(S(=O)(=O)O)ccc21
inactive: [1] | [2] | [3] | [4] | [5] | [6] | [7] | [15] | [19] | [8] | [9] | [13] | [20]

CCCCCCCCCCCCCCCCCCOS(=O)(=O)O
inactive: [18] | [2] | [3] | [4] | [5] | [6] | [15] | [8] | [9] | [12] | [17] | [20]
active: [7] 52.7 µM | [16] 12.4 µM | [19] 17.3 µM | [10] 51.7 µM | [13] 33.4 µM

CC1=CC=C(C(C)C)CC1
inactive: [1] | [5] | [6] | [7] | [15] | [16] | [8] | [9] | [11] | [12] | [13] | [20]

CCCCCCCCCCCC(=O)OCC
inactive: [18] | [2] | [3] | [4] | [5] | [6] | [7] | [15] | [16] | [19] | [8] | [9] | [10] | [12] | [13] | [20]

CCCC(CC)c1ccccc1 (stereo not given)
inactive: [1] | [4] | [5] | [15] | [16] | [19] | [8] | [9] | [10] | [11] | [13] | [20]
active: [6] 180 µM | [7] 164 µM | [12] 55.3 µM
